The nature of test [1]: binders of probe aFSTL3 on microarray, primary screen, stem cell growth factor project, biochemical, small-molecule microarray, fluorescence 635/667 (AID 1064).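 Note: measures binding of the biotinylated anti-FSTL3 antibody to printed compounds.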 The conditions noted are these: higher = more signal.
Test [2] is described as follows: binders from COS7 lysate, DM2A8 probe, primary screen, torsin A project, cell lysate, small-molecule microarray, fluorescence 635/667 (AID 1065). Particulars: higher = more signal, COS7 lysate expressing mutant human TOR1A.
A short description of test [3]: binders of probe aFGF2 on microarray, primary screen, stem cell growth factor project, biochemical, small-molecule microarray, fluorescence 635/667 (AID 1067).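 Note: measures binding of biotinylated aFGF2 protein to printed compounds on slides; z-score merges feature fluorescence and signal-to-noise across triplicate slides.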 Particulars: higher = more signal.
A short description of test [4]: binders of probe aFGF10 on microarray, primary screen, stem cell growth factor project, biochemical, small-molecule microarray, fluorescence 635/667 (AID 1071).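 Note: score merges 667 nm spot intensity and signal to noise from triplicate slides.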 Particulars: higher = more signal.
For test [5], the target named is Neurogenic locus notch homolog protein 2 (Homo sapiens) (UniProt Q04721). The test is described as follows: Notch2 binders on small-molecule microarrays, primary screen, biochemical, small-molecule microarray, 635 nm fluorescence, stem cell growth factors (AID 1073). Particulars: Notch2 binding, higher = more signal.
The target of test [6] is Pro-neuregulin-1, membrane-bound isoform (Homo sapiens) (UniProt Q02297). The test is described as follows: NRG1 binders on small-molecule microarrays, primary screen, psychiatric disease protein project, biochemical, small-molecule microarray, fluorescence 635/667 (AID 1075).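 Note: score combines 667 nm spot fluorescence with signal to noise.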 The conditions noted are these: NRG1 binding, 635 nm fluorescence, higher = more signal.
Test [7] has as its system Neuregulin-1 EGF-like domain. As to the kind of experiment: binders of neuregulin-1 EGF-like domain, primary screen, biochemical, small-molecule microarray, 635 nm fluorescence (AID 1081).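 Note: binding of the protein to compounds printed on small-molecule microarray slides.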 The conditions noted are these: small-molecule microarray binding, higher = more signal.
Test [8] in a line: FRG1 promoter luciferase signal modulators, primary screen, FRG1 inhibition for FSHD, cell-based, C2C12 myotubes, firefly/Renilla luciferase, luminescence (AID 1084). Particulars: higher = more signal, called active from +8 up or from −8 down.
Test [9] is described as follows: binders of probe aFST on microarray, primary screen, stem cell growth factor project, biochemical, small-molecule microarray, fluorescence 635/667 (AID 1086).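 Note: score merges 667 nm fluorescence with signal-to-noise of each printed compound spot.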 Particulars: higher = more signal.
A short description of test [10]: binders of probe aHhip on microarray, primary screen, stem cell growth factor project, biochemical, small-molecule microarray, fluorescence 635/667 (AID 1087).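 Note: score merges spot fluorescence at 667nm with spot signal to noise ratio.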 Particulars: higher = more signal.
Test [11] relates to PRMT1 (protein arginine N-methyltransferase 1). The test is described as follows: PRMT1 binders on small-molecule microarrays, primary screen, biochemical, small-molecule microarray, 635 nm fluorescence (AID 1088).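 Note: binding of Prmt1 protein to compounds spotted on small-molecule microarray slides.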 The conditions noted are these: small-molecule microarray binding, higher = more signal.
Test [12] can be described thus: yeast growth modulation, basal conditions, primary screen, YJM789 clinical isolate, OD600, 24 h (AID 1089).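 Note: growth of clinical yeast isolate S. cerevisiae YJM 789 seeded 1000 cells per well; test concentration not given here.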 Particulars: S. cerevisiae YJM789 growth, higher = more signal, called active from +8 up or from −8 down.
Test [13] in a line: fission yeast growth modulation, primary screen, strain 972, OD600, 24 h, no modulator (AID 1090).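 Note: basal condition with compound alone and no growth modifier present; test concentration not given here.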 Particulars: S. pombe 972 growth, higher = more signal, called active from +8 up or from −8 down.
Test [14] in a line: S. cerevisiae growth modulation with rapamycin, primary screen, strain BY4716, OD600, 96 h (AID 1091). Note: test concentration not given here. Particulars: higher = more signal, called active from +8 up or from −8 down.
Test [15] deals with Torsin-1A-interacting protein 2 (Homo sapiens) (UniProt Q8NFQ8). The test is described as follows: LULL1 binders on small-molecule microarray, primary screen, cell lysate, human LULL1 lysate, 635/667 nm fluorescence (AID 1092).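 Note: score merges per-feature 667 nm fluorescence with signal-to-noise.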 The conditions noted are these: hLULL1 lysate binding, 635 nm fluorescence, higher = more signal.
Test [16] is described as follows: E. coli growth modulation, two-sided OD650, primary screen, E. coli filamentation project, strain DRC41, 24 h (AID 1093).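 Note: MC1000 strain lacking acrAB efflux and sulA so SOS filamentation is blocked; test concentration not given here.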 Particulars: OD650, 24 h, higher = more signal, called active from +8 up or from −8 down.
A short description of test [17]: small-molecule microarray binders of probe aLefty2, primary screen, biochemical, biotinylated probe, 635/667 nm fluorescence (AID 1094).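 Note: score merges spot fluorescence near 667 nm with spot signal-to-noise ratio.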 The conditions noted are these: higher = more signal.
Test [18] has as its system Noggin (protein binding on small-molecule microarray). The test is described as follows: Noggin binders on small-molecule microarray, primary screen, biochemical, 635/667 nm fluorescence (AID 1095).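 Note: score merges 667 nm feature fluorescence with signal to noise over triplicate slides.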 The conditions noted are these: 635 nm fluorescence, higher = more signal.
Test [19] concerns the target Neurogenic locus notch homolog protein 3 (Homo sapiens) (UniProt Q9UM47). The test is described as follows: NOTCH3 binders on small-molecule microarray, primary screen, biochemical, 635/667 nm fluorescence (AID 1096). Particulars: NOTCH3 binding, 635 nm fluorescence, higher = more signal.
Test [20] is described as follows: small-molecule microarray binders of probe aEGFR, primary screen, biochemical, biotinylated probe, 635/667 nm fluorescence (AID 1097).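 Note: probe is a biotinylated anti-EGFR antibody binding compounds printed on slides; score combines fluorescence near 667 nm and signal to noise of each spot.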 Particulars: higher = more signal.

Calls of active or inactive are those of the source.

Sequence of Neurogenic locus notch homolog protein 3 (Homo sapiens) (Q9UM47 whole entry, looked up): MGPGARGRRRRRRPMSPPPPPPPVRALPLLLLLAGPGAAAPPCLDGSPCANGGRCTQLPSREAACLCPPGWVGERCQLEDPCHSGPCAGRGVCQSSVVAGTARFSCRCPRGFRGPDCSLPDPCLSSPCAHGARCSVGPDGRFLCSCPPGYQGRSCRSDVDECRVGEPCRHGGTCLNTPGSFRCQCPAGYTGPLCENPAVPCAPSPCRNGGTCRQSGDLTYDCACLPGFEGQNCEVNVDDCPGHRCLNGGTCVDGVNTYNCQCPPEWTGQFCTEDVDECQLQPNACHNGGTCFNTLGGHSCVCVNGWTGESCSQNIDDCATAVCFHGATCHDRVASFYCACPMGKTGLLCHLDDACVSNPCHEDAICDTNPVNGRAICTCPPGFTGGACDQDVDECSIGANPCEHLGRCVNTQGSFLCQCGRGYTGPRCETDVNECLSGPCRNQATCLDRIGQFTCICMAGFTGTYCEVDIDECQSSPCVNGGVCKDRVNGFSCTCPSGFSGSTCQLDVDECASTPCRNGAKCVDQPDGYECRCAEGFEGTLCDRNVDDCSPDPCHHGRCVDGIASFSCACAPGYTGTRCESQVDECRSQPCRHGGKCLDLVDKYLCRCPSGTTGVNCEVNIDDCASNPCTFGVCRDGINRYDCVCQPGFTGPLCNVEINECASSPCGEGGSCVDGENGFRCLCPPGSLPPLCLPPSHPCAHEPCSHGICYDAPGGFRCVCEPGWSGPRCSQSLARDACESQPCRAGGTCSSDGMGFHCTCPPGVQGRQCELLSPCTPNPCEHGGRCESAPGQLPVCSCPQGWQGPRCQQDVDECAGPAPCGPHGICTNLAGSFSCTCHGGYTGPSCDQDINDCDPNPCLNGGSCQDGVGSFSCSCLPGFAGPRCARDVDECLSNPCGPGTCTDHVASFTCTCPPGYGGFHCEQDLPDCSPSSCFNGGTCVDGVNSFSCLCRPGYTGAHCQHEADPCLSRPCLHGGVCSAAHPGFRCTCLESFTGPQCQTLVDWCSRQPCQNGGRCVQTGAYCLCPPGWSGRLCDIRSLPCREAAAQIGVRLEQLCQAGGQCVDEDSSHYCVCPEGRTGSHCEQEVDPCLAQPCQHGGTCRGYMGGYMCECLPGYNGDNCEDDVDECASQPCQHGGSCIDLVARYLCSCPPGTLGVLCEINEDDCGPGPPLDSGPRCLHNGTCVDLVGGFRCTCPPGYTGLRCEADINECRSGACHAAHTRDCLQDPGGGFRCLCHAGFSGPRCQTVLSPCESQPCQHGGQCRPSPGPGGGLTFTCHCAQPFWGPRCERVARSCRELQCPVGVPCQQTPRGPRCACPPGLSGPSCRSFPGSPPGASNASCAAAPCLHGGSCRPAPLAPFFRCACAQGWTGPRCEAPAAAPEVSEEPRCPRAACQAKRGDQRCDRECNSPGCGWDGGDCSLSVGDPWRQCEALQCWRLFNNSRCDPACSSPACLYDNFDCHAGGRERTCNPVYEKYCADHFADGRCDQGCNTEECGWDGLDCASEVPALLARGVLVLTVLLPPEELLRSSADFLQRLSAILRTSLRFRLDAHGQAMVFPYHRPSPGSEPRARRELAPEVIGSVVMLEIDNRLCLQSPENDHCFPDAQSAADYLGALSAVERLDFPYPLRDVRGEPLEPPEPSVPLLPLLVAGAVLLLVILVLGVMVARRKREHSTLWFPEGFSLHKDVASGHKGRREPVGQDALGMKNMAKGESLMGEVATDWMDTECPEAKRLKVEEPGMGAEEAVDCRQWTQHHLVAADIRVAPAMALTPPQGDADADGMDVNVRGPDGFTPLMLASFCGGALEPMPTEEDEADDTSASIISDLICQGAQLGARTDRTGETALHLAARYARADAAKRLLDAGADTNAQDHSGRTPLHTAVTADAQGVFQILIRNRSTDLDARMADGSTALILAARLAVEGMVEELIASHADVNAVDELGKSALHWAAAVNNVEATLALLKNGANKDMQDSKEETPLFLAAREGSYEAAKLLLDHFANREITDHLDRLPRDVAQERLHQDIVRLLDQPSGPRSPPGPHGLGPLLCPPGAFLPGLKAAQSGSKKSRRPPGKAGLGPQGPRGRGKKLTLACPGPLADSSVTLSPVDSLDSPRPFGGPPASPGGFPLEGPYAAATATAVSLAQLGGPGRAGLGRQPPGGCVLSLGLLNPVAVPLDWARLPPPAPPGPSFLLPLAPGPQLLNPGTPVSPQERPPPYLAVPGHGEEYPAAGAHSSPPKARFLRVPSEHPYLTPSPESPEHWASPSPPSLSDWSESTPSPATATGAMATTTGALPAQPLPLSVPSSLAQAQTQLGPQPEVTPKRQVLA
Sequence of Pro-neuregulin-1, membrane-bound isoform (Homo sapiens) (Q02297 whole entry, looked up, the tested form may be a part, canonical isoform): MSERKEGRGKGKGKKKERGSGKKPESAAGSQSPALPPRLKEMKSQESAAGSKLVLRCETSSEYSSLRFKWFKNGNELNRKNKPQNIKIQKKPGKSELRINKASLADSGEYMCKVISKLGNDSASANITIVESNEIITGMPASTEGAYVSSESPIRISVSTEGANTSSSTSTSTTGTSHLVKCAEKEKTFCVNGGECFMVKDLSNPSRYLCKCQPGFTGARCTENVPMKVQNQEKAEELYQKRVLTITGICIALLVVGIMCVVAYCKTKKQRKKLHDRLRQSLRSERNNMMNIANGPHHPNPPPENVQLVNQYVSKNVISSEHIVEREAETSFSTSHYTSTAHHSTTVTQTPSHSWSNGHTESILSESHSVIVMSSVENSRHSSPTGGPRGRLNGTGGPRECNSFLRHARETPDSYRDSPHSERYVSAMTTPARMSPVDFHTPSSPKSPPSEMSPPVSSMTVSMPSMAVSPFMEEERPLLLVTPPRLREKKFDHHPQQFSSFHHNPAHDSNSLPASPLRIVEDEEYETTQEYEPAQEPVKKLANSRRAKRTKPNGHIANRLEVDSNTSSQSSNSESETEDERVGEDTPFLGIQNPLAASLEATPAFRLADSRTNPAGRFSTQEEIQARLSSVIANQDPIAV
Sequence of Torsin-1A-interacting protein 2 (Homo sapiens) (Q8NFQ8 whole entry, looked up): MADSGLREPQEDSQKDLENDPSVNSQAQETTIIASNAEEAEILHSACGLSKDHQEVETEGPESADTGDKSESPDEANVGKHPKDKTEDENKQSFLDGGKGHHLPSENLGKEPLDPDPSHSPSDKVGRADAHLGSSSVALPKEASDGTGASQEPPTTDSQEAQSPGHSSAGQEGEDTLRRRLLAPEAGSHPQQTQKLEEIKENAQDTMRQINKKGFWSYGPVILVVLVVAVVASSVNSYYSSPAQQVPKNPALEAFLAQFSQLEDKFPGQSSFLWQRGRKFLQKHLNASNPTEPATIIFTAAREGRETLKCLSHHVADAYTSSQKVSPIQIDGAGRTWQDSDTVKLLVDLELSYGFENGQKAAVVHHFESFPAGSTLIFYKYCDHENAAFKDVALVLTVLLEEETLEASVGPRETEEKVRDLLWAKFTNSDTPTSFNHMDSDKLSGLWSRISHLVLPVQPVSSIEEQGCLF

Regarding `O=C(NCC(O)CO)[C@@]1(Cc2ccccc2)COC(c2ccc(OCCCO)cc2)=N1` (stereo not given in full), the composite z-score in test [1] was 0.213; in [2] it was -0.0995; in [3] it was -0.083; in test [4] it was 0.138; in test [5] it was -0.0908; in test [6], 0.736. The composite z-score was 0.698 in test [7]; 0.112 in test [9]; -0.12 in test [10]; -0.546 in test [11]; 1.1 in test [15]; -0.0809 in test [17]. Besides, the composite z-score in [18] was -0.891; in [19], -1.18; in [20] it was 0.132. The z-score was 0.518 (inactive) in test [8]; 0.0965 (inactive) in test [12]; -0.92 (inactive) in test [13]; -0.639 (inactive) in test [14]; 0.869 (inactive) in [16].

As to `O=C1O[C@@H](c2ccccc2)[C@@H](c2ccccc2)N2[C@@H](c3ccc(O)cc3)[C@]3(C(=O)Nc4ccccc43)[C@@H](C(=O)NC[C@H](O)c3ccccc3)[C@H]12`, the composite z-score in test [1] was -0.263; in test [2], 0.606; in test [3] it was -0.141; in test [4] it was 0.0271; in [5], 0.135; in test [6] it was 1.69. Also, the composite z-score in test [7] was 0.552; in test [9], -0.174; in [10] it was -0.12; in test [11] it was 0.867; in test [15] it was 2.02; in test [17], -0.12. In addition, the composite z-score in test [18] was 0.753; in test [19], 0.0385; in test [20], -0.112. The z-score in [8] was -1.23 (inactive); in test [12] it was 0.3 (inactive); in test [13], 0.572 (inactive); in test [14], 1.49 (inactive); in test [16], 1.76 (inactive).

Take `COc1ccc([Si](C)(C)[C@H]2[C@H](CC(=O)N(CCO)Cc3ccccc3)O[C@@]3(C(=O)N(Cc4cccc(N5C(=O)c6cccc7cccc5c67)c4)c4ccccc43)[C@@H]2C)cc1`: the composite z-score is -0.184 in test [1]; 0.199 in test [2]; -0.0664 in test [3]; 0.202 in test [4]; -0.588 in test [5]; 0.824 in [6]. Also, the composite z-score in test [7] was 1.2; in test [9], -0.246; in test [10] it was -0.236; in test [11], 1.19; in [15] it was 1.72; in [17], -0.0158. The figures for the composite z-score in test [18], in test [19] and in [20] were 0.315, 0.228 and -0.378, respectively. Besides, the z-score in test [8] is -3.13 (inactive); in [12] it was -1.64 (inactive); in test [13], -0.897 (inactive); in [14] it was 2.79 (inactive); in test [16] it was 1.02 (inactive).

`CCOC(=O)C[C@H]1[C@H](OC(=O)c2ccccc2-c2ccccc2)[C@@H](NC(=O)c2ccc(-c3ccccc3)cc2)c2cc(OCCCO)ccc2N1C(=O)c1ccccc1`: the composite z-score was -0.491 in [1]; 0.167 in [2]; -0.0428 in test [3]; 0.69 in test [4]; 0.56 in test [5]; 0.106 in test [6]. The composite z-score in test [7] was 0.787; in test [9], 0.342; in test [10], 0.177; in test [11] it was 0.997; in test [15], 1.99; in [17], -0.0888. Also, the composite z-score in test [18] worked out at 0.603; in [19], 0.695; in [20], 0.104. In addition, the z-score in [8] was -0.172 (inactive); in [12] it was 0.742 (inactive); in [13], 0.5 (inactive); in [14] it was 1.7 (inactive); in test [16] it was 1.04 (inactive).

On to `O=C1OCC=C[C@H]2OC34C=CCN(c5ccc(Cl)cc5)C(=O)[C@H]3N(CCCO)C(=O)[C@@H]4[C@@H]12` (stereo not given in full), for which the composite z-score in [1] was 0.768; in test [2], -0.38; in test [3] it was -0.0847; in test [4], -0.573; in test [5] it was -1.6; in test [6], 0.3. The composite z-score in test [7] is 1.41; in test [9] it was -0.415; in test [10] it was -0.277; in test [11] it was 0.631; in test [15], 2.56; in test [17], -0.0783. Moreover, the values for the composite z-score in [18], in test [19] and in test [20] were -0.996, -0.478 and -0.28, respectively. The z-score is -0.0992 (inactive) in [8]; 0.0783 (inactive) in test [12]; -0.252 (inactive) in [13]; 0.0814 (inactive) in test [14]; 1.3 (inactive) in test [16].
